# Assay outcomes from PubChem BioAssay.
# KCNQ2 pot – enhances the rat KCNQ2 potassium channel. O88943. 310,000 compounds, 0.54% hits. CHO-K1 KCNQ2, FluxOR thallium flux fluorescence; hits give high values. B-score at 10 µM. AID 2239;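 active means fluorescence ratio B-score at least 3 SD of library B-scores, with initial fluorescence B-score within 3 of them, cut at about 5.3 in these data; same plate scores as AID 2156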;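 further: B-score of peak minus minimum over baseline fluorescence ratio after K+ and Tl+ stimulus; positive B-score means potentiation of KCNQ2 with more thallium influx and brighter signal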
# KCNQ2 inh – KCNQ2 (rat) channel inhibition; B-score at 10 µM; 310,000 compounds, 1.1% hits; CHO-K1 KCNQ2, FluxOR thallium flux, 20 min; hits give low values;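 active means fluorescence ratio B-score at most minus 3 library SDs, with starting brightness B-score within 2 library SDs, cut at about -5.5 in these data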
# Kir21 confirm – confirmation of mouse Kir2.1 potassium channel inhibitors; Tl flux remaining, % of negative control (hits give low values), % at 10 µM; shares compounds with KCNQ2 pot; Kir2.1-expressing cells, FluxOR thallium flux fluorescence; hits give low values; AID 2032; 2,300 compounds, 41% hits;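 active means Primary-screen hit whose thallium flux fell at least 3 control SD below untreated wells in both duplicates, with normal baseline fluorescence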
# Target sequence (P35561 whole entry, looked up): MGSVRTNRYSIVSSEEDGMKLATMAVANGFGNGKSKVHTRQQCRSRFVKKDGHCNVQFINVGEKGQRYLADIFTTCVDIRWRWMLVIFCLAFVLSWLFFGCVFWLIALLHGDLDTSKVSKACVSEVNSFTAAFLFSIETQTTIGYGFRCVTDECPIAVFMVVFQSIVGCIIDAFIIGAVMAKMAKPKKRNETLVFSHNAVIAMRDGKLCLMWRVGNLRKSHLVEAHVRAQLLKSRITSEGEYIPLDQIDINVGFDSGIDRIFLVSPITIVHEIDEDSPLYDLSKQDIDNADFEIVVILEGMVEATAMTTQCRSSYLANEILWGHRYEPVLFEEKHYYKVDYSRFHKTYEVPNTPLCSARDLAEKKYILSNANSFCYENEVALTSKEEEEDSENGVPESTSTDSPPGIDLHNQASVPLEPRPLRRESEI
# HEK293 ctr – counter-screen for Kir2.1 inhibitors: effect in parental HEK293 cells. FluxOR thallium flux fluorescence; 0% = unstimulated blank wells. shares compounds with KCNQ2 pot. 2,300 compounds, 19% hits. AID 2105. FluxOR signal as % of negative control (100 = no effect), % at 10 µM;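 active means dye signal at least 3 control SD above or below untreated wells in both duplicates, raw fluorescence within 3, either direction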;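 further: percent is based on the flux ratio of peak minus minimum fluorescence over baseline F0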
# CHO-K1 Tl ctr – parental CHO-K1 activity in KCNQ2 potentiator counter-screen; shares compounds with KCNQ2 pot; activity increase over 3SD of controls, % at 10 µM; AID 2282; 1,200 compounds, 43% hits; parental CHO-K1 cells, FluxOR thallium flux fluorescence; zero = vehicle mean+3SD, 100% = vehicle-minus-blank window;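 active means signal rise of at least 3 SD above the untreated control mean, in both duplicate wells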;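 further: counter screen of KCNQ2 potentiator hits so any rise reflects channel-independent effects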
# KCNQ1 pot spec – selectivity of KCNQ2 potentiators: effect on human KCNQ1; AID 2283; shares compounds with KCNQ2 pot; CHO KCNQ1 stable, FluxOR thallium flux fluorescence; beyond 3SD, as % of vehicle-control signal; activation over 3SD threshold, % at 10 µM; 1,200 compounds, 28% hits;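 active means fluorescence ratio rise of at least 3 SD of vehicle wells above their mean, in both replicate wells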
# KCNQ2 pot conf – rat KCNQ2 channel potentiator confirmation; shares compounds with KCNQ2 pot; CHO-KCNQ2 cells, FluxOR thallium flux fluorescence; potentiation, less the hit threshold, % at 10 µM; 1,200 compounds, 68% hits;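 active means fluorescence ratio rising 3 SD or more over the vehicle control mean in both replicates, plus primary screen hit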;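 further: peak minus minimum thallium fluorescence divided by baseline after K/Tl stimulus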
# Kir2-1 sel – selectivity of KCNQ2 potentiators: effect on mouse Kir2.1; 1,200 compounds, 2% hits; shares compounds with KCNQ2 pot; HEK293 Kir2.1, FluxOR thallium flux fluorescence; activity over 3SD threshold, % at 10 µM;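 active means fluorescence ratio rise of at least 3 SD above the vehicle-control mean, seen in both replicates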
# KCNQ2 W236L pot – KCNQ2 potentiators acting on retigabine-insensitive rat KCNQ2 W236L mutant; AID 2558; 940 compounds, 10% hits; current increase over 3SD of negative controls (%), hits give high values, % at 25 µM; CHO KCNQ2-W236L, automated patch clamp current; shares compounds with KCNQ2 pot;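 active means current increase at least 3 SD of the untreated controls above them in both duplicate recordings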
# A number is an active result; . = inactive; / = no result given. A selection: hits, their analogues and other compounds. The true share with any hit is near 1.6%.
SMILES,KCNQ2 pot,KCNQ2 inh,Kir21 confirm,HEK293 ctr,CHO-K1 Tl ctr,KCNQ1 pot spec,KCNQ2 pot conf,Kir2-1 sel,KCNQ2 W236L pot
NCCNc1ccc([N+](=O)[O-])c(NC2CC2)c1,.,.,/,/,/,/,/,/,/
Cc1cc(C)c[n+](C(C)C(=O)c2ccc(Cl)cc2)c1 (stereo not given),.,.,/,/,/,/,/,/,/
N#Cc1c(C(F)(F)F)cc(-c2ccccc2)nc1SCc1nc(N)nc(N2CCOCC2)n1,10,.,.,.,.,.,17,.,.
Cn1cc(Cl)c(C(=O)OCC(=O)Nc2ccc(S(N)(=O)=O)cc2)n1,.,.,/,/,/,/,/,/,/
OC(CNCC1CCCO1)Cn1c2ccccc2c2ccccc21 (stereo not given),/,.,/,/,/,/,/,/,/
COc1ccc(S(=O)(=O)Nc2cc(S(=O)(=O)c3ccccc3)c(O)cc2C)cc1,.,.,/,/,/,/,/,/,/
CC(C)c1nnc(NC(=O)c2nc(S(=O)(=O)Cc3ccccc3)ncc2Cl)s1,14.8,.,.,.,23.3,.,93.7,.,29.0%
CCCCn1c(NC(=O)C2CCCCC2)nc2ccccc21,9.62,.,.,.,3.9,.,16.4,.,.
Oc1c(Cl)cc(Cl)cc1/C=N/c1nccs1,9.07,.,.,.,.,126.5,34.0,.,13.9%
CCC1(C)Cc2c(sc3nnn(CC(=O)Nc4ccccc4)c(=O)c23)CO1 (stereo not given),19,.,.,.,.,27,41,.,.
O=C(COC(=O)CCS(=O)(=O)c1ccc(Cl)cc1)NCCc1ccccc1,/,.,/,/,/,/,/,/,/
Cc1nn(C(C)(C)C)c(OC(=O)c2ccc(Br)o2)c1Sc1ccccc1,/,.,/,/,/,/,/,/,/
CCCCOc1ccc(Br)cc1/C(C)=N/NC1=NCCN1,/,.,.,.,/,/,/,/,/
CC(NC(=O)c1ccc(CS(C)(=O)=O)cc1)c1cccc2ccccc12 (stereo not given),.,.,/,/,/,/,/,/,/
CCC(CC)NC(=O)c1ccccc1Oc1ccccc1,/,.,55%,.,/,/,/,/,/
Cc1ccc(NC(=O)N2CCc3ccccc3C2)c(C)c1,/,.,/,/,/,/,/,/,/
COc1ccc(S(=O)(=O)n2ccc(-c3ccc4c(c3)CCC(C)(C)O4)n2)cc1,8.24,.,.,.,3.8,.,.,.,/
CC(=O)c1ccc(NC(=O)COC(=O)c2ccccc2Sc2ccccc2C#N)cc1,.,.,/,/,/,/,/,/,/
Oc1c(Cl)cc(Cl)cc1/C=N/NC(=S)NC1CC2C=CC1C2 (stereo not given),7.2,.,.,.,.,70,.,.,/
Cc1noc(C(=O)Nc2ccc(Cl)cc2)c1Cl,.,.,/,/,/,/,/,/,/
O=C(/C=C/c1ccccc1)CC(O)(c1ccccc1)C(F)(F)F (stereo not given),/,.,62%,.,/,/,/,/,/
CN1C(=O)NC(c2cccc(F)c2)C2=C1CC(C)(C)CC2=O (stereo not given),.,.,/,/,/,/,/,/,/
CN(Cc1ccccc1F)C(=O)c1sccc1-c1ccccc1,/,.,54%,.,/,/,/,/,/
O=C(Oc1ccc(=O)n(-c2ccccc2)n1)c1ccccc1,/,.,61.0%,.,/,/,/,/,/
Oc1ccc(Nc2nc(N3CCCC3)c3ccccc3n2)cc1,/,.,47.5%,.,/,/,/,/,/
SMILES,KCNQ2 pot,KCNQ2 inh,Kir21 confirm,HEK293 ctr,CHO-K1 Tl ctr,KCNQ1 pot spec,KCNQ2 pot conf,Kir2-1 sel,KCNQ2 W236L pot
COc1cc(OC)cc(C(=O)Nc2nc(CC(=O)NCc3ccc(F)cc3)cs2)c1,/,.,/,/,/,/,/,/,/
CC(=O)NCCNC(=O)c1ccc(NC2=NC3CS(=O)(=O)CC3S2)cc1 (stereo not given),/,.,/,/,/,/,/,/,/
CCOP(=O)(OCC)C(NC(=O)Nc1ccccc1)c1ccccc1 (stereo not given),/,.,/,/,/,/,/,/,/
COc1ccccc1NC(=S)NCCc1c[nH]c2ccccc12,.,.,72%,.,/,/,/,/,/
O=C(NNC(=O)c1ccc(F)cc1F)c1ccc(-n2cnnn2)cc1,/,.,/,/,/,/,/,/,/
Cc1cc(=O)oc2cc(OCC(O)Cn3ccnc3)ccc12 (stereo not given),/,.,/,/,/,/,/,/,/
